# Screens (PubChem)
# MARV entry inh = qHTS for inhibitors of binding or entry into cells for Marburg Virus; Marburg virus pseudotyped entry inhibition, cell reporter; Potency, µM (doses to about 37.8 µM), without a hit: at the top dose activity change, negative = inhibition, actives largely listed as inhibitors; 300,000 compounds, 1.8% hits; calls by dose curve; tested in HEK293 cells; also: potency is read from the fitted curve at half-maximal effect; % is scaled to controls: 0 for no effect and ±100 for the full control effect
# FMDV inh = High Throughput Screening for Foot and Mouth Disease Virus Antivirals; FMDV antiviral cell-based qHTS; Potency, µM (titrated, usually from 57.9 µM), for inactives: at the top dose activity change, negative = inhibition, most hits filed as inhibitors; 410,000 compounds, 1.2% hits; calls by dose curve; tested in HEK293T cells; also: read-out not given here; potency is read from the fitted curve at half-maximal effect; % is scaled to controls: 0 for no effect and ±100 for the full control effect; nearly all actives have a fitted effect of over 45% in size
# HCV inhibitor = qHTS Assay for Inhibitors of Hepatitis C Virus (HCV) | Huh7.5.1 HCVcc-Cre infection, luciferase reporter, 44 h | Potency, µM (titrated, usually from 41.8 µM), inactives show at the highest dose activity change, negative = inhibition, most hits filed as inhibitors | 340,000 compounds, 3.4% hits | AID 651820, 2012; active = well fitted inhibition curve with a large enough effect; inconclusive = small, poorly fitted or top-dose-only effect, or another doubt; inactive = no such curve, though single readings can be large or run the other way; also: potency is read from the fitted curve at half-maximal effect; % is scaled to controls: 0 for no effect and ±100 for the full control effect
#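 Infectious HCVcc-Cre (~0.5 moi) was added to cells just after compound, with cells seeded 4 h earlier at 1,000 per well. Luciferase activity after 44 h culture reported infection; substrate was incubated 15 min at room temperature before reading.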
# HCMV antiviral = qHTS Assay for inhibitors of the human cytomegalovirus (HCMV); AID 1259415, 2018; activity change, negative = inhibition, % at 57.5 µM; HFF cells, HCMV-luciferase reporter, 72 h; hits give low values; 410,000 compounds, 4.5% hits; in the data active = activity change below about -60%; inconclusive = no clear call, values can overlap the other calls; inactive = above about -39%; also: % is scaled to controls: 0 for no effect and ±100 for the full control effect
#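 Screen run at 2 compound doses on HFFs infected with reporter HCMV, MOI 1 PFU/cell. Luciferase activity from cell lysates at 72 h post infection gave inhibition relative to buffer-only and Salinomycin wells.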
# LASV entry inh = qHTS for Inhibitors of binding or entry into cells for Lassa Virus. Lassa virus pseudotype entry inhibition, cell reporter. Potency, µM (highest dose often 37.9 µM), for inactives: top-dose activity change, negative = inhibition, actives largely listed as inhibitors. 300,000 compounds, 1.2% hits; calls by dose curve; tested in HEK293 cells; also: potency is read from the fitted curve at half-maximal effect; % is scaled to controls: 0 for no effect and ±100 for the full control effect; nearly all actives have a fitted effect of over 50% in size
# SARS PLP yeast = qHTS of Yeast-based Assay for SARS-CoV PLP. S. cerevisiae expressing SARS-CoV PLpro, growth rescue. Potency, µM (doses to about 32.9 µM), inactives show at the top dose activity, positive = growth rescue, most hits filed as activators. 330,000 compounds, 0.19% hits; calls by dose curve; also: potency is read from the fitted curve at half-maximal effect; 0% is about no effect; nearly all actives have a fitted effect of over 55% in size
# Numbers without * were called inactive; ? = inconclusive; nt = no result given; ! = not active in a repeat; [ ] = remark or other dose. In the library only some 8% were active in any assay of this set; here they are far more common.
SMILES,MARV entry inh,FMDV inh,HCV inhibitor,HCMV antiviral,LASV entry inh,SARS PLP yeast
Cc1ccc(NC(=O)c2nc[nH]c2C(=O)N2CCc3ccccc3C2)cc1,nt,-15%,3%,-75*,nt,0%
C[C@@H]1NC(=O)[C@H](CCCN=C(N)N)NC(=O)c2cc([N+](=O)[O-])cc(I)c2NCCC[C@@H](C(N)=O)NC1=O,3%,-16%,7.9µM*,-5,5%,-5%
Cc1nc(N2CCN(C(=O)CCC(=O)O)CC2)c2c(C)c(C)sc2n1,12%,nt,30%,43,-7%,-2%
COc1ccc2[nH]c(C)c(C(=O)CN3C[C@@H](C)O[C@@H](C)C3)c2c1,-1%,nt,nt,nt,nt,nt
Cc1cc(C(=O)Nc2ccccc2-c2nc(CNC(=O)c3cc4ccccc4cn3)c(C)o2)c(C)o1,nt,0%,nt,nt,nt,nt
CCOC(=O)c1c(C)c(-c2ccccc2)n(CC(=O)NC2CCCCCC2)c1C,?,-15%,nt,-4,nt,nt
CCn1nnc2cc(C(=O)Nc3cccc(Cl)c3C)ccc21,nt,8%,nt,16,8%[46.1 µM],nt
Cc1cc2cc(CCNC(=O)C(=O)c3c[nH]c4ccccc34)c(=O)[nH]c2cc1C,?,1%,-18%,-14,13µM*,-2%
CCOc1ccc(OCCC(=O)Nc2cccc(S(=O)(=O)N3CCCC3)c2)cc1,?,0%,11µM*,-32,?,-2%
CN(C(=O)c1cccc(NC(=O)Cc2ccc(NC(=O)C3CCCN(C(=O)C4CCCC4)C3)cc2)c1)C1CCCC1 (centres undefined),nt,?,10µM*,-8,nt,nt
Cn1c(=O)c2c(nc(NCc3ccco3)n2CCc2ccccc2)n(C)c1=O,?,20µM*,?,?,-17%,3%
CC(=O)N1CCCc2ccc(NC(=O)c3ccc(C(F)(F)F)cc3)cc21,nt,?,nt,-71*,26%[46.1 µM],nt
CCCCS/C(=C(/C#N)C(N)=O)c1cc2c([nH]1)CCCC2,-23%,-21%,-31%,-63*,-19%,-14%
COC(=O)c1cc(C(=O)OC)cc(N2C(=O)CC(NNC(=O)c3ccc(C)cc3)C2=O)c1 (centres undefined),?,7%,39%,2,0.79µM*,14%
CC(=O)N1c2ccc(C)cc2C(c2ccccc2)CC1C (centres undefined),6.3µM*,-7%,2%,197,?,-5%
O=S(=O)(Nc1ccc2c(c1)OCCO2)c1cccs1,11%,nt,4%,-77*,10%,-6%
CCCCNC(=O)c1nc2ccc(Br)cc2nc1-c1cccc(Br)c1,nt,nt,nt,-6,nt,nt
CCOCCCNC(=O)C1CCN(C(=O)c2cc3sccc3n2C)CC1,0%[46.1 µM],-11%,nt,5,nt,nt
COC(=O)CC=C[C@@H](C)[C@@H](COc1ccccc1Br)OC,12%[14.2 µM],nt,nt,nt,nt,nt
CCn1c2ccccc2c2cc(CN3CCN(Cc4ccccc4Cl)CC3)ccc21,nt,-20%,nt,43,-17%[46.1 µM],nt
COc1ccc2c(c1)c(CC(=O)Nc1nnc(C3CC3)s1)c(C)n2C(=O)c1ccc(Cl)cc1,3.2µM*,5%,14%,-76*,?,0%
CCOc1cc(C(=O)NCC(c2ccc(N(C)C)cc2)N2CCOCC2)cc(OCC)c1OCC (centres undefined),nt,-22%,nt,-62*,-2%[46.1 µM],nt
COc1cccc(C(=O)C2CCCN(Cc3cnn(C(C)C)c3)C2)c1 (centres undefined),-19%[46.1 µM],-14%,1%,18,-7%,1%
COc1ccc(-c2cc(C)nc3c(-c4ccc(OC)c(OC)c4)c(C)nn23)cc1,?,-22%,nt,-34,?,nt
Cc1ccc(NS(=O)(=O)c2cc(-c3n[nH]c(=O)c4ccccc34)ccc2C)cc1,5µM*,-65%,?,?,?,5%
SMILES,MARV entry inh,FMDV inh,HCV inhibitor,HCMV antiviral,LASV entry inh,SARS PLP yeast
CCc1ccc(-n2nc(C)c3c2NC(=O)CSC3c2ccc(OC)cc2OC)cc1 (centres undefined),?,-23%,nt,-67*,-18%[46.1 µM],nt
COc1cccc2c1C(=O)c1c(O)c3c(c(O)c1C2=O)C[C@@](O)(C(=O)CO)C[C@@H]3O[C@H]1C[C@H](N)[C@H](OC2CCCCO2)[C@H](C)O1 (some centres undefined),1.3µM*,nt,nt,nt,1.1µM*,nt
CC(=O)c1cccc(Nc2nc(=O)c3cccnc3s2)c1,-13%,39%,-20%,63,1%,2%
CC1CCN(S(=O)(=O)c2cn(CC(=O)N3CCN(c4cccc(C(F)(F)F)c4)CC3)cn2)CC1,nt,?,11µM*,nt,nt,-2%
CCOc1ccc(N2CC(C(=O)Nc3ccccc3OC)CC2=O)cc1 (centres undefined),nt,25%,-5%,5,nt,6%
CC(=O)c1ccc(NC(=O)Nc2ccc3c(c2)nc(C)n3C)cc1,?,72%,-6%,-24,-1%,1%
O=C(NCCc1c[nH]c2ccccc12)C(=O)NCC(c1cccnc1)N1CCN(c2ccccc2)CC1 (centres undefined),-55%,?,10µM*,?,?,3%
CCC(c1nnnn1-c1c(C)cccc1C)N1CCN(C/C=C/c2ccccc2)CC1 (centres undefined),nt,-15%,nt,-68*,nt,nt
O=C(COC(=O)/C=C/c1ccc(Cl)cc1Cl)Nc1cccc(S(=O)(=O)NC2=NCCC2)c1,nt,0%,nt,-69*,nt,nt
CC(=O)Nc1ccccc1-c1nc2ccccc2n(CC(=O)Nc2cccc(C)c2C)c1=O,9%[46.1 µM],0%,nt,11,-14%[46.1 µM],nt
CCOC(=O)N1CCC(NS(=O)(=O)c2ccc3c(c2)OCC(=O)N3)CC1,21%,37%,-9%,19,9%,-1%
O=C(c1ccccc1)N(Cc1nc2ccccc2c(=O)[nH]1)C1CCCC1,0%[46.1 µM],-23%,8%,-3,2%,-1%
COc1ccccc1NC(=O)CN1CCN(CC(=O)Nc2ccc(S(N)(=O)=O)cc2)CC1,nt,?,-25%,-64*,nt,3%
COc1cc(/C=C2\SC(=S)N(CCC(=O)Nc3ccccc3O)C2=O)cc(OC)c1OC,nt,?,?,-69*,nt,2%
CCOC(=O)CSC1=C(C#N)[C@H](c2ccc3c(c2)OCO3)CC(=O)N1,16µM*,nt,nt,nt,nt,nt
O=C(Nc1ccccn1)c1cc2ccccc2o1,?,nt,-10%,-4,4.6µM*,-54%
O=C1N/C(=C\c2ccccc2)c2ccccc21,?,37%,7.1µM*,120,10%,-10%
Cc1ccc(-c2c[n+]3c(n2-c2ccccc2)SCC3)cc1,nt,?,?,-73*,nt,-1%
CCOC(=O)C1CCCN(C(=S)NC(=O)/C=C/c2ccc(F)cc2)C1 (centres undefined),nt,34%,-15%,-82*,nt,6%
CCN(Cc1ccc(C#CCCO)cc1)CC1CCCN(CCc2cccc(F)c2)C1 (centres undefined),nt,-10%,?,-24,nt,5%
